SKKanGAS inh = blocks kanamycin growth of S. pyogenes SKKanGAS strain; 300,000 compounds, 1.3% hits; BacTiter-Glo, 6 h; inhibition, % at 7.5 µM; AID 1662;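 active = mean replicate score, as percent of positive control median, at least 50; inconclusive = mean below 50 but one replicate at or above 50; inactive = mean and every replicate below 50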;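 also: strain carries kanamycin resistance gene driven by streptokinase promoter and grows in 40 µg/ml kanamycin; loss of luminescence reflects streptokinase promoter inhibition or plain growth inhibition; 0% = median of DMSO wells and 100% = positive control at its reference dose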
tim10-1 inh = tim10-1 yeast growth inhibition | 330,000 compounds, 2.2% hits | S. cerevisiae tim10-1 ts strain growth, BacTiter-Glo, 24 h | inhibition, % at 20 µM | AID 463190;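 active = inhibition of at least 40%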;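 also: mutant grown at 25 °C; 0% = DMSO wells with yeast and 100% = wells holding no yeast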
tim23-1 inh = tim23-1 yeast growth inhibition; inhibition, % at 20 µM; 330,000 compounds, 1.3% hits; S. cerevisiae tim23-1 growth, BacTiter-Glo luminescence, 24 h; AID 463212;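 active = growth inhibition of the mutant yeast at or above 50%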;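 also: temperature-sensitive mutant grown at 25 °C; plate controls were DMSO-treated mutant yeast for no effect and medium wells lacking yeast for full effect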
NALP1 yeast inh = blocks the NALP1 inflammasome reconstituted in yeast; S. cerevisiae NALP1/ASC/caspase-1 growth, X-gal OD620, 72 h; 280,000 compounds, 0.61% hits; inhibition, % at 10 µM; in the data active = inhibition mostly above about 24%, no sharp cut-off; inactive = mostly below about 32%
PfHsp90 set2 = reduces growth (ATP signal) of yeast expressing P. falciparum Hsp90; inhibition, % at 9.4 µM; AID 504621; 310,000 compounds, 0.32% hits; S. cerevisiae expressing PfHsp90, BacTiter-Glo ATP, 48 h; yeast lacking PDR1 and PDR3 efflux regulators;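 active = every replicate shows inhibition above about 80%, whatever the replicate mean, limit read from the data; inconclusive = mean inhibition reaches the set limit but some replicate falls short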;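 also: 0% = DMSO neutral controls and 100% = 20 µM radicicol positive controls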
TIM10 inh = inhibits growth of TIM10 yeast strain; S. cerevisiae TIM10 strain growth, BacTiter-Glo luminescence, 24 h; inhibition, % at 10 µM; 330,000 compounds, 1.4% hits; AID 463195;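 active = inhibition of 40% or more at the single tested concentration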;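 also: wild-type TIM10 isogenic control strain grown at permissive 25 °C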
tim10-1 conf = confirmation of tim10-1 mutant yeast growth inhibitors | shares compounds with tim10-1 inh | 7,400 compounds, 56% hits | inhibition, % at 20 µM | S. cerevisiae tim10-1 ts strain growth, BacTiter-Glo, 24 h;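 active = inhibition of yeast growth at or above a set limit in either of two repeat tests at 20 µM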;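 also: tim10-1 mutant grown at permissive 25 °C to find synthetic lethal compounds; 0% = DMSO yeast wells and 100% = medium wells without yeast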
TIM10 conf = confirmation of TIM10 yeast growth inhibitors; shares compounds with TIM10 inh; S. cerevisiae tim10 strain growth, BacTiter-Glo luminescence, 24 h; inhibition, % at 10 µM; 4,600 compounds, 63% hits;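 active = inhibition of yeast growth at or above a set limit in either of two replicates at 10 µM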;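 also: this counterscreen used the strain with wild-type TIM10; 0% = yeast with DMSO and 100% = medium wells lacking yeast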
tim23-1 confirm = confirmation of tim23-1 mutant yeast growth inhibitors | inhibition, % at 20 µM | shares compounds with tim23-1 inh | 4,400 compounds, 83% hits | S. cerevisiae tim23-1 growth, BacTiter-Glo luminescence, 24 h;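 active = inhibition above about 39% in either of two replicate wells at 20 µM, limit read from the data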;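 also: temperature-sensitive tim23-1 mutant grown at 25 °C; 0% = DMSO wells with yeast and 100% = medium wells without yeast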
Numbers without * were called inactive. An excerpt weighted towards active compounds, which were near 4.8% of everything screened.

What do the screens show for `Cc1ccc(CNC(=O)CN2CCC(C(N)=O)CC2)cc1`?
SKKanGAS inh: -1.0; tim10-1 inh: 9.6; tim23-1 inh: -2.1; NALP1 yeast inh: -12.3; PfHsp90 set2: 29.0; TIM10 inh: -11.7

How did c1ccc2c(CN3CCOCC3)c3ccccc3c(CN3CCOCC3)c2c1 do in these assays?
SKKanGAS inh: 0.0; tim10-1 inh: 53.4*; tim23-1 inh: 84.3*; NALP1 yeast inh: -7.5; TIM10 inh: 61.0*; tim10-1 conf: 52.3*; TIM10 conf: 49.6*; tim23-1 confirm: 24.3

How did COC(=O)c1cccc(-n2sc3ccccc3c2=O)c1 do in these assays?
tim10-1 inh: 24.3; tim23-1 inh: 21.9; PfHsp90 set2: 20.8; TIM10 inh: 27.5

What do the screens show for `CCOC(=O)c1c(NC(=S)N2CCOCC2)sc2c1CCN(C(=O)OCC)C2`?
SKKanGAS inh: 5.1; tim10-1 inh: 2.7; tim23-1 inh: 12.0; NALP1 yeast inh: -5.8; TIM10 inh: 18.1

How did OCCNC(=S)Nc1ccc(Cl)c(Cl)c1 do in these assays?
SKKanGAS inh: -0.6; tim10-1 inh: 29.5; tim23-1 inh: 0.2; NALP1 yeast inh: 19.3; PfHsp90 set2: -18.6; TIM10 inh: -11.0

What do the screens show for `O=C(Nc1nnc(S(=O)(=O)N2CCCCCC2)s1)c1ccccc1F`?
SKKanGAS inh: 12.7; tim10-1 inh: 47.2*; tim23-1 inh: 56.0*; NALP1 yeast inh: -50.0; PfHsp90 set2: 0.5; TIM10 inh: 30.8; tim10-1 conf: 31.9*; tim23-1 confirm: 54.6*

What do the screens show for `Cc1ccc(/C=C2/C(=O)ON=C2c2ccccc2)o1`?
SKKanGAS inh: -3.2; tim10-1 inh: 51.6*; tim23-1 inh: 74.4*; NALP1 yeast inh: -4.0; PfHsp90 set2: -10.1; TIM10 inh: 19.4; tim10-1 conf: 40.0*; tim23-1 confirm: 75.6*

How did O=C(c1ccccc1)c1cccc(NC(=O)c2ccc(Br)o2)c1 do in these assays?
SKKanGAS inh: -4.6; tim10-1 inh: 45.1*; tim23-1 inh: 52.6*; NALP1 yeast inh: -9.9; PfHsp90 set2: -9.7; TIM10 inh: 74.6*; tim10-1 conf: 36.0*; TIM10 conf: -13.2; tim23-1 confirm: 76.8*

What do the screens show for `CC(C)c1nnc(NC(=O)CCS(=O)(=O)Cc2ccccc2)s1`?
SKKanGAS inh: -3.5; tim10-1 inh: -25.9; tim23-1 inh: -5.9; NALP1 yeast inh: 6.0; PfHsp90 set2: -11.4; TIM10 inh: 9.5

What do the screens show for `Cc1ccc(N=C2NC(=O)/C(=C\c3ccsc3)S2)c(C)c1`?
SKKanGAS inh: 14.0; tim10-1 inh: 51.7*; tim23-1 inh: 58.3*; NALP1 yeast inh: 6.7; PfHsp90 set2: 16.0; TIM10 inh: 47.4*; tim10-1 conf: 29.6; TIM10 conf: -12.6; tim23-1 confirm: 65.8*

How did Cc1ccccc1OCC(=O)Nc1cnn(CCCC(=O)O)c1 do in these assays?
SKKanGAS inh: -3.8; tim10-1 inh: -2.8; tim23-1 inh: -0.1; NALP1 yeast inh: 12.4; PfHsp90 set2: -12.2; TIM10 inh: -0.5

What do the screens show for `O=C(c1ccc2c(c1)OCCO2)C1CCN(S(=O)(=O)c2ccc(F)cc2)CC1`?
tim10-1 inh: 42.9*; tim23-1 inh: 57.3*; NALP1 yeast inh: 3.6; PfHsp90 set2: -5.8; TIM10 inh: 50.3*; tim10-1 conf: 42.3*; TIM10 conf: 39.7*; tim23-1 confirm: 47.0*

How did COc1ccc2c(c1)CC/C(=C/c1ccccn1)C2=O do in these assays?
SKKanGAS inh: 5.1; tim10-1 inh: 55.2*; tim23-1 inh: 58.3*; NALP1 yeast inh: 20.0; PfHsp90 set2: 8.4; TIM10 inh: 56.5*; tim10-1 conf: 53.7*; TIM10 conf: 59.5*; tim23-1 confirm: 52.1*

Screens deposited in PubChem BioAssay by several laboratories.
